The source of these data is PubChem BioAssay AID624330 (Southern Research Specialized Biocontainment Screening …, 2012).

Structures are written as SMILES. Where “and” joins values, the source holds several entries; their conditions need not be identical. Identical values can stand only once. Screen size: about 340,000 compounds; about 2,100 (0.62%) were called active. Not all results are given here. Measured potencies and affinities stand elsewhere. Unmarked numbers belong to inactive results.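 How the source made its calls: active means first-screen hits whose inhibition reached a set limit at any dose in the follow-up dose series; inconclusive means inhibition above the set first-screen limit but never retested; inactive means the rest.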

The target in this assay is Rac GTPase-activating protein 1 (Homo sapiens) (UniProt Q9H0H5). Description: blockers of MgcRacGAP-driven Rac1 GTP hydrolysis – biochemical, ADP Hunter fluorescence, primary and confirmatory, confirmation (AID 624330).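 Further: fluorescence reports GDP produced by GAP-driven GTP hydrolysis.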 Particulars: MgcRacGAP-stimulated Rac1 GTP hydrolysis, at 30 µM, active compounds read high, GST-tagged Rac1 F28L mutant substrate.
Sequence of Rac GTPase-activating protein 1 (Homo sapiens) (Q9H0H5 whole entry, looked up): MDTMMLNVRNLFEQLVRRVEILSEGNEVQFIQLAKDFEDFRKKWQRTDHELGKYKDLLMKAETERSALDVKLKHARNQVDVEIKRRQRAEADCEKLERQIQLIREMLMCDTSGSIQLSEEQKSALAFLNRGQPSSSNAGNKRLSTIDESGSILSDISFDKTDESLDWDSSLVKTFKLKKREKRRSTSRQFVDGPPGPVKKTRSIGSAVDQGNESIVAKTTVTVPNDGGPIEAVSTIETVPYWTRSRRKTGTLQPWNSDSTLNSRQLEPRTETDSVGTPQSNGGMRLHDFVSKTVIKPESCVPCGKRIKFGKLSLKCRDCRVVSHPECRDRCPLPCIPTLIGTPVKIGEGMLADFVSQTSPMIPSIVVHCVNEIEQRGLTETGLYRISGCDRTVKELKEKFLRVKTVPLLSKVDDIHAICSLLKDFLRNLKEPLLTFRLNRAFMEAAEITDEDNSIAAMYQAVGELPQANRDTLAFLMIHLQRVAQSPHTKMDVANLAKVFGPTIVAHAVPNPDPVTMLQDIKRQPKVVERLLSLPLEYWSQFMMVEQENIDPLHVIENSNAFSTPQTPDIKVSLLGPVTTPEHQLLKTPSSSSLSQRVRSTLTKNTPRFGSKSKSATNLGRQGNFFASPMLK
Regarding `CCCSCCCNC(=O)c1ccc(C)c(NC(=O)C2=C(C)OCCS2)c1`, the inhibition is 6.84%.
For `CCC(=O)N1C(=O)CCN(C(C)=O)c2ccccc21`, the inhibition was 11.8%.
The value for `COc1cccc(NC(=O)CN(C)C(=O)C(CCSC)NC(=O)c2ccco2)c1` (stereo unspecified) was 1.87%.
Next, `Cc1nn(C)c(=S)[nH]c1=S`: -2.65%; `O=C(NCc1nc2ccccc2[nH]1)c1cccc(S(=O)(=O)N2CCCCC2)c1`: 1.53%.
`Cc1c(C(=O)N/N=C/c2cccnc2)sc(N)c1C#N`: the inhibition was 6.19%.
The value for `COc1cc(/C=N/NC(=O)c2sc(N)c(C#N)c2C)cc(Br)c1O` was 11.7%; that for `COc1ccc(C(=O)NC2=Nc3ccccc3N=C(C)C2c2ccccc2)cc1` (stereo unspecified) was 0.78%; that for `Nc1cc(N)nc(SCC(=O)N2CCN(S(=O)(=O)c3ccccc3)CC2)n1` was 7.76%.
The value for `c1ccc2c(c1)Nc1cc3ccccc3cc1O2` was -1.21%; that for `COc1ccc(/C=N/NC(=O)CCn2nnc3ccccc32)cc1` was 15.9%; that for `CCOc1cc(/C=N\NC(=O)Cn2nnc3ccccc32)ccc1O` was 28.1%.
The value for `COc1cccc(/C=N/NC(=O)CCn2nnc3ccccc32)c1` was 1.99%; that for `COc1ccc(C(O)c2nc3ccccc3n2C)cc1OC` (stereo unspecified) was 3.18%.
On to `COc1cccc(/C=N/NC(=O)C(C)n2nnc3ccccc32)c1` (stereo unspecified), for which the inhibition is 9.47%.
As for `COc1ccc(/C=N/NC(=O)Cn2nnc3ccccc32)cc1OC`, the inhibition is 3.04%.
Consider `COc1ccc(/C=N/NC(=O)C(C)n2nnc3ccccc32)cc1OC` (stereo unspecified), for which the inhibition was 8.77%.
Take `Cc1cccc(C(C)n2nnc3ccccc32)c1O` (stereo unspecified): the inhibition was 6.53%.
The value for `O=C(c1ccnc(Cl)c1)N1CCCC(Nc2ccc(F)cc2)C1` (stereo unspecified) was 6.71%.
Next, `CCc1nnc(NC(=O)CSc2nnc(C3CC3)n2C)s1`: 3.03%; `Cc1ccc(OC/C(O)=C(\C#N)c2nc3ccccc3s2)cc1`: 0.24%.
Next, `CN(C1CCS(=O)(=O)C1)S(=O)(=O)c1ccc(N2CCCC2=O)cc1` (stereo unspecified): 14.4%; `COc1ccc(CCNC(=O)C(=O)NCC2CCCN2S(=O)(=O)c2ccccc2)cc1OC` (stereo unspecified): 1.68%.
In the case of `CC(NC(=O)Nc1ccc([N+](=O)[O-])cc1)C(c1cccs1)N1CCCC1` (stereo unspecified), the inhibition is 8.33%.
In the case of `COc1ccc(/C=N/NC(=O)CCn2c3ccccc3c3ccccc32)cc1O`, the inhibition was 11.7%.
The value for `COc1ccc(/C=N/NC(=O)CCn2c3ccccc3c3ccccc32)cc1OC` was -2.76%; that for `COc1ccc(CCc2ccc3cc(OC)ccc3n2)cc1` was 1.87%; that for `O=C(O)c1ccccc1C(=O)N(Cc1ccccc1)Cc1ccccc1` was 4%.
The value for `CC(C)[C@H](N)c1cn([C@@H](CO)C(=O)N2CCNCC2)nn1` was 6.71%.
Next, `CCCc1c(C(=O)N/N=C/c2ccc3c(c2)OCO3)nnn1-c1nonc1N`: 3.5%; `CC(C#N)(NC(=O)CN1CCN(S(=O)(=O)c2cccc(F)c2)CC1)C1CC1` (stereo unspecified): 23.8%; `COc1ccc(CCC(=O)N2CCN(S(=O)(=O)c3ccc(OC)c([N+](=O)[O-])c3)CC2)cc1`: 14.3%.
As for `Cc1nc2ncnn2c(C)c1CCC(=O)NCCc1ccccc1`, the inhibition is 3.16%.
Next, `Cc1ccc([N+](=O)[O-])c2c1C(N1CCCC1)C(C)(C)O2` (stereo unspecified): 5.51%.
Regarding `N#Cc1ccccc1NC(=O)CN1CCN(Cc2ccccc2)CC1`, the inhibition is -4.52%.
Next, `COC(=O)c1ccc(C)c(-n2c(C)cc(C=O)c2C)c1`: 2.91%.
The value for `COC(=O)N1CCN(c2ccc(Cl)c(Cl)c2)CC1` was 6.48%; that for `NC(=O)CN1CCN(c2cccc(Cl)c2)CC1` was 6.34%.
The value for `CCOC(=O)N1CCN(c2ccc(Cl)c(Cl)c2)CC1` was -6.41%.
Turning to `Clc1cccc(N2CCN(CCCN3CCN(c4ccccc4)CC3)CC2)c1`, the inhibition is 7.52%.
The value for `COc1ccc(NC(=O)c2ccc3ccccc3n2)cc1S(=O)(=O)N1CCCCC1` was 3.75%; that for `O=C(O)C(O)Cc1c[nH]c2ccccc12` (stereo unspecified) was 5.43%.
Next, `Cc1ccc(S(=O)(=O)Nc2ccccc2N=Cc2ccc([N+](=O)[O-])cc2[N+](=O)[O-])cc1`: 4.67%.
The value for `O=C(CN1CCN(c2ccccn2)CC1)Nc1nc2ccccc2s1` was 12.2%.
Consider `O=C(CN1CCN(Cc2ccccc2)CC1)Nc1nc2ccccc2s1`, for which the inhibition was 14%.
The value for `COc1ccc2nc(NC(=O)CN3CCN(C)CC3)sc2c1` was 14.5%.
With `CCOc1ccc2nc(NC(=O)CN3CCN(CC)CC3)sc2c1`, the inhibition is 5.24%.
Next, `CCOC(=O)N1CCN(CC(=O)Nc2nc3ccccc3s2)CC1`: -4.03%; `CCCN1CCN(CC(=O)Nc2nc3ccccc3s2)CC1`: 12.4%.
Consider `Cc1[nH]nc(N=CC2=C(O)CC(c3ccco3)CC2=O)c1-c1ccccc1` (stereo unspecified), for which the inhibition is -2.48% and -0.93%.
Next, `CNC(=O)c1cc(C(=O)c2ccc(F)cc2Cl)c[nH]1`: 4.17%; `CC1CCCCC1NC(=O)C1CC=CCC1C(=O)O` (stereo unspecified): -1.3%; `CCC1=C(OC(=O)N(CC)CC)N2C(=O)OC(=NCC(=O)OC)[C@]2(Cc2ccccc2)[C@H]2C1=CC[C@H]1C(=O)N(C)C(=O)[C@H]12`: 0.87%.
Next, `O=C(NC(=S)N1CCN(c2ccc([N+](=O)[O-])cc2)CC1)c1ccco1`: 13.1%.
Next, `CC1CCN(CC(=O)Nc2ccccc2C(=O)NC2CC2)CC1`: 3.3%; `O=C(NC(=S)N1CCN(c2ccccc2)CC1)c1ccco1`: 5.3%.
Take `S=C(NCCc1ccccc1)N1CCN(C(=S)NCCc2ccccc2)CC1`: the inhibition is 1.96%.
The value for `O=C(CN1CCN(S(=O)(=O)c2ccccc2)CC1)Nc1ccccc1C(=O)NC1CC1` was 4.29%; that for `O=C(CN1CCN(c2ccccc2)CC1)Nc1ccccc1C(=O)NCCc1ccccc1` was 15.8%.
Next, `O=C(CN1CCN(c2ccc(F)cc2)CC1)Nc1ccccc1C(=O)NCCc1ccccc1`: 9.18%; `COc1ccc(N2CCN(C(=S)NCCc3ccccc3)CC2)cc1`: 5.11%.
